The results in this text go back to PubChem BioAssay AID489018 (Southern Research Specialized Biocontainment Screening …, 2010).

Among all 2,300 compounds or so, about 350 (15%) were called active. How the calls were made is not given here. These entries were drawn from the full list. Results with a measured potency or affinity are listed apart.

The test in a line: HepG2 cell cytotoxicity, dose response, cytotoxicity control for non-replicating M. tuberculosis project (AID 489018).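 Further: HepG2 human liver cells.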 The following applies: series mostly up to 20 µM.
On to `O=C(N/N=C/c1cc([N+](=O)[O-])ccc1O)C12CC3CC(CC(C3)C1)C2`, for which the call was inactive.

Consider `CCN1CCN(c2ccc(S(=O)(=O)N3CCCCC3)cc2NC(=O)c2ccc([N+](=O)[O-])o2)CC1`, for which the compound was called inactive.

Regarding `O=C(OCc1cccc(F)c1)c1ccc2c(=O)n3c(nc2c1)CCC3`, the compound was called inactive.

For the compound `CN(C)CC/C=C1/c2ccc(F)cc2Sc2ccc(Cl)cc21`, the compound was classed as inactive.

Regarding `O=[N+]([O-])c1cc(-c2nc(-c3ccncc3)no2)cc([N+](=O)[O-])c1`, the call was inactive.

With `O=c1c2cc(Cl)ccc2oc2nc3n(c(=O)c12)CCCS3`, the result was inactive.

For `CC(=O)CC1(OC(C)=O)C(=O)N(C)c2ccccc21` (configuration not stated), the compound was classed as inactive.

Take `COc1cc(OC)cc(OC(=O)c2ccc3c(=O)n4c(nc3c2)CCC4)c1`: the outcome was inactive.

Consider `Oc1ccc(F)c2cccnc12`, for which the result was inactive.

In the case of `O=C(Oc1cccc2cccnc12)c1cccc([N+](=O)[O-])c1`, the outcome was inactive.

Regarding `COc1ccc(/C=N/NC(=O)c2ccncc2)cc1CN1CCOCC1`, the compound was called inactive.

Regarding `O=C(Oc1cccc2cccnc12)c1cccc(-n2cnnn2)c1`, the result was inactive.

Consider `O=C(Oc1cccc2cccnc12)c1ccc2c(c1)OCCO2`, for which the call was inactive.

Regarding `O=C(CCN1CCOCC1)c1ccc(Cl)cc1`, the compound was classed as inactive.

Turning to `COc1cc(NC(=O)N2CCOCC2)cc(OC)c1`, the compound was called inactive.

Take `CCc1ccc(N2NC(=O)/C(=C/C=C/c3ccco3)C2=O)cc1`: the result was inactive.

Consider `Cc1ccccc1OCCCCc1c(C)n[nH]c1C`, for which the result was inactive.

For the compound `COc1ccc(C(=O)COC(=O)c2ccc(Cl)nc2)c(OC)c1`, the call was inactive.

Take `COc1ccc(N2C(=O)NC(=O)/C(=C/c3ccc([N+](=O)[O-])s3)C2=O)cc1`: the outcome was inactive.

Take `CCc1ccc(Cc2cnc(NC(=O)C3=NCCN3)s2)cc1`: the compound was called inactive.

As for `CCCCNC(=O)Cc1ccc(C)cc1`, the compound was called inactive.

Take `COc1cccc2[nH]c3c(Cl)ncnc3c12`: the compound was called inactive.

Turning to `Cc1ccc(C(=O)Oc2cccc(-n3cnnn3)c2)cc1`, the outcome was inactive.

Turning to `CCOC(=O)C1(CCc2ccccc2)CCN(Cc2ccccn2)CC1`, the result was inactive.

On to `O=C(COc1c(Br)cc(Br)c2cccnc12)N1CCCCC1`, for which the compound was called inactive.

As for `O=C(OCC(=O)N1CCN(c2ccccc2)CC1)c1cnc(Cl)c(Cl)c1`, the call was inactive.

For the compound `Cc1[nH]n2c(=O)c3c(nc2c1-c1ccccc1)CCCC3`, the call was inactive.

Take `O=C(Nc1nc2ccccc2[nH]1)c1cccc([N+](=O)[O-])c1`: the call was inactive.

With `Cc1cc(C)n2[nH]c(=O)c(N=Nc3cccc(C(F)(F)F)c3)c2n1`, the call was inactive.

For `CCOC(=O)c1ccc(-c2ccc(C(=O)Nc3cccnc3)o2)cc1`, the result was inactive.

As to `Cc1cccc(C)c1NC(=O)COC(=O)CCc1c[nH]c2ccccc12`, the compound was classed as inactive.

Consider `O=C(COc1ccc(-c2ccccc2)cc1)Nc1cccnc1`, for which the outcome was inactive.

As for `O=C(COc1ccc(Nc2ccccc2)cc1)OCC(=O)N1CCCCC1`, the outcome was inactive.

In the case of `CCn1nnc(NC(=O)c2sc3ccccc3c2Cl)n1`, the compound was called inactive.

As to `O=C(Nc1nccs1)c1sc2ccccc2c1Cl`, the compound was classed as inactive.

As for `CCCc1ccc(OCc2ccc(C(=O)N/N=C/c3cccnc3)o2)cc1`, the call was inactive.

Take `O=C(Nc1ccc(Cl)c(Cl)c1)O/N=C/c1ccncc1`: the result was inactive.

With `O=C(COc1ccccc1)NNc1nc2ccccc2s1`, the outcome was inactive.

Consider `CC(C)(C)/C(O)=C/c1nc2ccccc2oc1=O`, for which the call was inactive.

For the compound `O=C(N/N=C/c1cc([N+](=O)[O-])ccc1O)C1CCCCC1`, the outcome was inactive.

In the case of `Cc1ccc(-c2ccc(/C=N/NC(=O)CN3CCCC3)o2)cc1Cl`, the call was inactive.

For the compound `Nc1ccc2nc3c(c(Cl)c2c1)CCCC3`, the compound was called inactive.

`CCOC(=O)c1cnc(Nc2nc3ccccc3o2)nc1CSC(=S)N1CCCCC1`: the call was inactive.

Consider `Oc1ccccc1/C=N/Nc1nc2ccccc2o1`, for which the compound was called inactive.

For the compound `O=C(OCCCOC(=O)c1ccc([N+](=O)[O-])o1)c1ccc([N+](=O)[O-])o1`, the compound was called inactive.

Consider `O=C1Nc2cc(C(=O)NCCCN3CCOCC3)ccc2S/C1=C/c1cccc(Cl)c1`, for which the call was inactive.

`Cc1ccc2oc(=O)c3cc(C(=O)NCCCN4CCCCCC4)sc3c2c1`: the compound was classed as inactive.

Consider `COc1cccc(/C=C2\SC(=S)N(CCC(=O)N3CCCCC3)C2=O)c1`, for which the call was inactive.

In the case of `CN1C(=O)/C(=C/c2cccc(Cl)c2)Sc2ccc(C(=O)N3CCCC3)cc21`, the compound was called inactive.

As to `Cc1ccc(/C=N/NC(=O)C2COc3ccccc3O2)s1` (configuration not stated), the call was inactive.

With `Cc1ccnc(NC(=O)c2cc3ccccc3o2)c1`, the result was inactive.

As for `CC(C)(C)C(=O)/C=C/Nc1ccccc1O`, the compound was called inactive.

For the compound `O=C(OCC(=O)N1CCN(c2ccccc2)CC1)c1ccc(Cl)cc1[N+](=O)[O-]`, the call was inactive.

Regarding `COc1cc(NCCC(=O)c2cccs2)c(OC)cc1Cl`, the compound was classed as inactive.

Consider `COC(=O)C1=C(N)OC2=C(C(=O)CC(C)(C)C2)C1c1cccnc1` (configuration not stated), for which the result was inactive.

On to `CCOC(=O)CNC(=O)CNC(=O)c1nn(-c2ccc(OC)c(Cl)c2)c(=O)c2ccccc12`, for which the call was inactive.

`Cc1cc(Cl)cc(C)c1OCCCCn1ccnc1`: the compound was called inactive.

As for `CCn1c(=O)c(C(=O)Nc2ncccc2C)c(O)c2ccccc21`, the compound was classed as inactive.

With `CCCCCCn1c(=O)c(C(=O)Nc2nnc(C)s2)c(O)c2ccccc21`, the compound was called inactive.

In the case of `Cc1cccnc1NC(=O)c1c(O)c2ccccc2n(C)c1=O`, the call was inactive.

`CCCCn1c(=O)c(C(=O)Nc2nnc(C(C)C)s2)c(O)c2ccccc21`: the compound was classed as inactive.

In the case of `CCCCn1c(=O)c(C(=O)Nc2ncccc2C)c(O)c2ccccc21`, the compound was called inactive.

Turning to `C=CCn1c(=O)c(C(=O)Nc2cccnc2)c(O)c2ccccc21`, the compound was classed as inactive.

As to `Cc1cccc(NCc2ccc([N+](=O)[O-])s2)c1`, the call was inactive.

For `c1coc(CNc2nc(N3CCCCC3)nc3ccccc23)c1`, the outcome was inactive.

For `Cc1ccc(NC(=O)COC(=O)C2=COCCO2)c([N+](=O)[O-])c1`, the call was inactive.

`Cn1c(NC(=O)c2ccccc2)nc2ccccc21`: the compound was classed as inactive.

Turning to `COc1ccc2c(c1)sc(=N)n2C`, the outcome was inactive.

For `Cc1ccc2c(c1)c(C1=c3ccccc3=NC1=O)c(O)n2C`, the result was inactive.

As for `COc1ccc(COc2cccc(C=O)c2)cc1`, the result was inactive.

Regarding `COc1ccc(C(=O)OCn2nnc3ccccc3c2=O)cc1[N+](=O)[O-]`, the compound was called inactive.

In the case of `COc1ccc(C(=O)C2CCCN(C(=O)c3ccc(CSC)o3)C2)cc1F` (configuration not stated), the call was inactive.

With `O=C(N/N=C/c1ccc[nH]1)c1ccncc1`, the compound was called inactive.

In the case of `CCOC(=O)CC(=O)Nc1ccc(C(=O)OCC)cc1`, the result was inactive.

Regarding `C/C(=N\Nc1nc2ccccc2[nH]1)c1cc2ccccc2o1`, the compound was classed as inactive.

In the case of `O=C(N/N=C/c1cccc([N+](=O)[O-])c1O)c1cccs1`, the result was inactive.

In the case of `Cc1cc(N/N=C/c2ccccc2[N+](=O)[O-])nc(-n2nc(C)cc2C)n1`, the result was inactive.

Turning to `NC(N)=N/N=C/c1cccc([N+](=O)[O-])c1O`, the compound was classed as inactive.

In the case of `O=C(N/N=C/C=C/c1ccccc1[N+](=O)[O-])c1ccncc1`, the result was inactive.

Take `COc1cc(Cl)cc(/C=N/NC(N)=O)c1O`: the compound was called inactive.

Consider `O=C(NNc1nc2ccccc2s1)Nc1ccc(F)cc1`, for which the call was inactive.

On to `CCc1nnc(NC(=O)c2cc3ccccc3oc2=O)s1`, for which the result was inactive.

As for `Cn1c(=O)[nH]c(=O)c2c1nc([N+](=O)[O-])n2Cc1ccccc1`, the outcome was inactive.

In the case of `C=CCc1cc(Cl)ccc1OCCCn1ccnc1`, the compound was called inactive.

Take `COc1ccc(C2(O)CCN(CC(=O)Nc3nc(-c4ccccc4)cs3)CC2)cc1`: the compound was classed as inactive.

With `Cc1onc(-c2ccccc2Cl)c1C(=O)O/N=C(\N)c1ccc([N+](=O)[O-])o1`, the call was inactive.

On to `CCC(CC)COC(=O)C(C#N)c1nc2ccccc2nc1N1CCN(CC)CC1` (configuration not stated), for which the compound was classed as inactive.

With `NCCOc1ccc(C23CC4CC(CC(C4)C2)C3)cc1`, the compound was called inactive.

`O=c1[nH]c2ccccc2c2oc(CCl)nc12`: the outcome was inactive.

Consider `N=C1/C(=C/c2ccc(OC(=O)c3ccco3)cc2)C(=O)N=C2SC=CN12`, for which the result was inactive.

Take `COC(=O)CN(C#N)c1nc(N(C)C)nc(N(C)C)n1`: the compound was classed as inactive.

In the case of `O=C(Nc1nnc(C2=COCCO2)o1)c1cccc(C(F)(F)F)c1`, the call was inactive.

As to `O=C(N/N=C/c1ccc(O)cc1)c1cccc(C(F)(F)F)c1`, the result was inactive.

`COc1cccc(CN2CCC(N(CCc3ccccc3)Cc3ccccc3)CC2)c1OC`: the compound was called inactive.

As to `OCC#CCSc1nnc(-c2ccc(Br)cc2)o1`, the compound was called inactive.

Consider `COc1cccc(COC(=O)CCNC(=O)c2ccc(Br)cc2)c1OC`, for which the compound was classed as inactive.

On to `CCOC(=O)COc1ccc(C(=O)Nc2cccc(Cl)c2C)cc1`, for which the call was inactive.

On to `O=C(NNC1=Nc2ccccc2SC1)c1ccc(F)cc1`, for which the compound was classed as inactive.

On to `O=C(Nc1nnc(-c2ccc(Br)cc2)o1)c1ccco1`, for which the result was inactive.

As to `O=C(Nc1nnc(-c2ccco2)o1)c1ccc(Cl)s1`, the call was inactive.

For the compound `CCOc1cc(-c2nnc(NC(=O)c3ccco3)o2)cc(OCC)c1OCC`, the compound was classed as inactive.

Consider `CCOc1ccc(OCCSc2ccc(S(=O)(=O)N3CCN(C)CC3)cn2)cc1`, for which the result was inactive.

Turning to `COC(=O)c1ccc(Sc2nnnn2-c2ccccc2)c([N+](=O)[O-])c1`, the result was inactive.

In the case of `FC(F)c1nnc2ccc(Cl)nn12`, the result was inactive.

For `O=C(N/N=C/c1ccc([N+](=O)[O-])s1)c1cccnc1`, the call was inactive.

Regarding `O=C(COc1ccccc1)Nc1nnc(-c2ccc3c(c2)CCCC3)o1`, the compound was called inactive.

As to `Cc1cc(Cl)ccc1OCC(=O)NNC(=O)c1cnccn1`, the outcome was inactive.

On to `O=C(N/N=C\c1ccc([N+](=O)[O-])s1)c1cncc(Br)c1`, for which the call was inactive.

In the case of `Cc1c(C(=O)N(C)C)sc2nc(-c3ccccn3)[nH]c(=O)c12`, the call was inactive.

As to `CN(C)CCCNc1nc2sc3c(c2c(=O)n1CCc1ccccc1)CCCCC3`, the compound was called inactive.

As to `CN(C)CCCn1c(=O)n(C2CCCCC2)c(=O)c2c3c(sc21)CCCCC3`, the compound was called inactive.

With `Cn1c(O)c(C(=Nc2ccccc2)SCc2ccccc2Cl)c(=O)n(C)c1=O`, the call was inactive.

Turning to `C=CCOc1ccc(CNCCO)cc1OCC`, the call was inactive.

With `CCc1cc(OCCCCNCc2ccccc2)ccc1Cl`, the outcome was inactive.

Turning to `C/C(=N/Nc1ccnc2cc(Cl)ccc12)c1ccc(N)cc1`, the compound was classed as inactive.

`CC1CCN(C(=O)COC(=O)c2cc3ccccc3cc2O)CC1`: the compound was classed as inactive.

Take `CCc1c(C)c2ccc(OCC(=O)OC)cc2oc1=O`: the compound was called inactive.
